Compound activity from PubChem BioAssay.
CYP2C9 inhib = blocks human cytochrome P450 2C9 | inhibition, % at 5 µM | CYP2C9 Supersomes, luciferin-H conversion, luminescence | P11712 | 20% of 96,000 active;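 active = blocking of liver enzyme CYP2C9 beyond about 50% at 5 µM, limit read from the data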
CYP2C19 act = increases human CYP2C19 enzyme activity; recombinant CYP2C19, luciferin-H EGE luminescence; hits give high values; 0 = fully inhibited enzyme, 1 = untreated enzyme; activation factor at 5 µM; AID 1025; 96,000 tested, under 10 active;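 active = activation factor of at least 2 at 5 µM in the primary screen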;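 note: 0 = wells with 2.5 mM tranylcypromine and 1 = vehicle-only wells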
Target sequence (P33261 whole entry, looked up): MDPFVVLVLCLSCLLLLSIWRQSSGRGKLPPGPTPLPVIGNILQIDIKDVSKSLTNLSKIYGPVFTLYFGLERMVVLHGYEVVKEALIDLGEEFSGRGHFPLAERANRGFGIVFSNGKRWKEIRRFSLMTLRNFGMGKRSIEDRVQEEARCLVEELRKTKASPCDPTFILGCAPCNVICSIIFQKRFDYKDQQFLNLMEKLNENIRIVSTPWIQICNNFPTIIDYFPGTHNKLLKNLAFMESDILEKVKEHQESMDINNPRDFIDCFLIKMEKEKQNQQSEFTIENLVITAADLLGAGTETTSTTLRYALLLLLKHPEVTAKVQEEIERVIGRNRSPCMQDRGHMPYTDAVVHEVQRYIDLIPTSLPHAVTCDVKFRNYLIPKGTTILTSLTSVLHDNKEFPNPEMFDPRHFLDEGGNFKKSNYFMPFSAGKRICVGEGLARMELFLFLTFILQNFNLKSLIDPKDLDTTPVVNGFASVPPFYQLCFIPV
sEH inhibitor = blocks human soluble epoxide hydrolase activity | P34913 | recombinant human sEH enzymatic activity assay | inhibition, % at 2 µM | 0.34% of 91,000 active; in the data active = inhibition above about 80%
CYP2C9 act = increases human cytochrome P450 2C9 activity; activation factor at 5 µM; recombinant CYP2C9, luciferin-H conversion, luminescence; hits give high values; factor 1 = untreated enzyme, 0 = blocked; P11712; 1.4% of 96,000 active; AID 1024;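 active = activation factor of 2 or more for CYP2C9 at a 5 µM dose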;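 note: 0 = sulfaphenazole-blocked wells and 1 = vehicle-only wells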
CYP2C19 inh = inhibitors of human CYP2C19; CYP2C19 Supersomes, luciferin-H EGE luminescence, 30 min; P33261; 21% of 96,000 active; inhibition, % at 5 µM;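 active = CYP2C19 inhibition above a set limit at 5 µM in the primary screen, cut at about 50% in these data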;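 note: plate controls were negative control wells for no effect and 2.5 mM tranylcypromine positive control for full effect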
sEH activator = increases human soluble epoxide hydrolase activity. activation, % at 2 µM. P34913. purified human sEH enzymatic activity, activator screen. AID 717. 0.04% of 91,000 active; in the data active = activation above about 37%
An asterisk follows results filed as active. Most compounds without a hit are left out; they make up all but 27% or so of the library.

CCc1ccc(NC(=O)c2sccc2-n2cccc2)cc1 was read as CYP2C9 inhib 14, CYP2C19 act 0.9, sEH inhibitor -6, CYP2C9 act 0.9, CYP2C19 inh 12 and sEH activator 4.
For CCN1CCN(CCNC(=O)C2CCCN(Cc3nc(-c4cccc(Cl)c4)oc3C)C2)CC1 (stereo not drawn) the results were CYP2C9 inhib 7, CYP2C19 act 0.8, CYP2C9 act 0.9 and CYP2C19 inh 16.
Screening CC(C)CNS(=O)(=O)c1ccc(OCC(=O)NCC2CCCO2)c(Cl)c1 (stereo not drawn) returned sEH inhibitor 25 and sEH activator -23.
For CCOC(=O)N1CCN(C(=O)CN(Cc2ccccc2)S(=O)(=O)c2ccc(OC)c(Cl)c2)CC1 the results were CYP2C9 inhib 55*, CYP2C19 act 0.1, sEH inhibitor 4, CYP2C9 act 0.5, CYP2C19 inh 89* and sEH activator -6.
Cc1csc(NC(=O)Cc2c[nH]c3ccccc23)n1 was read as CYP2C9 inhib 28, CYP2C19 act 0.6, sEH inhibitor -9, CYP2C9 act 0.7, CYP2C19 inh 35 and sEH activator 10.
Cc1ccc(N)cc1CN1CCCC1=O was read as CYP2C9 inhib 7, CYP2C19 act 0.9, CYP2C9 act 0.9 and CYP2C19 inh 11.
For Cn1c(Sc2nc3ccccc3n2C)nc2ccccc21 the results were CYP2C9 inhib 53*, CYP2C19 act 0.1, sEH inhibitor 1, CYP2C9 act 0.5, CYP2C19 inh 95* and sEH activator -3.
For COc1ccc(OCC(=O)NC(=S)N2CCCc3ccccc32)cc1 the results were CYP2C9 inhib 41, CYP2C19 act 0.4, sEH inhibitor 0, CYP2C9 act 0.6, CYP2C19 inh 64* and sEH activator 2.
Screening O=C(CCCC(=O)N(CC(=O)NC1CCCCC1)Cc1ccco1)Nc1ccccn1 returned CYP2C9 inhib 10, CYP2C19 act 0.9, CYP2C9 act 0.9 and CYP2C19 inh 6.
For CCOc1ccc(NC(=O)CCN2CCN(S(=O)(=O)c3ccc(Cl)cc3)CC2)cc1 the results were CYP2C9 inhib 73*, CYP2C19 act 0.3, sEH inhibitor 2, CYP2C9 act 0.3, CYP2C19 inh 72* and sEH activator -4.
For Cc1cc(N2CCN(c3ccccc3)CC2)nc(N)n1 the results were sEH inhibitor 5 and sEH activator -2.
For COc1cccc(NC(=O)CN2CCN(S(=O)(=O)c3ccc(C(C)C)cc3)CC2)c1 the results were CYP2C9 inhib 31, CYP2C19 act 0.1, sEH inhibitor -2, CYP2C9 act 0.7, CYP2C19 inh 87* and sEH activator 5.
Screening COC(=O)COc1ccc(S(=O)(=O)NCc2ccco2)cc1 returned CYP2C9 inhib 4, CYP2C19 act 0.4, sEH inhibitor 7, CYP2C9 act 1, CYP2C19 inh 60* and sEH activator -4.
`CCSc1ccccc1C(=O)NCCCn1ccnc1` gave CYP2C9 inhib 63*, CYP2C19 act 0.1, sEH inhibitor -11, CYP2C9 act 0.4, CYP2C19 inh 92* and sEH activator 10.
`CCC(=O)NCCc1nc2ccccc2n1Cc1ccc(C)cc1` gave CYP2C9 inhib 31, CYP2C19 act 0.7, sEH inhibitor -2, CYP2C9 act 0.7, CYP2C19 inh 28 and sEH activator 0.
`COc1cccc2cc(C(=O)N3CCc4ccccc4C3)c(=O)oc12` gave CYP2C9 inhib -97, CYP2C19 act 0.7, CYP2C9 act 2* and CYP2C19 inh 27.
`COc1ccc(C(=S)Nc2ccc(N(C)C)cc2)cc1` gave CYP2C9 inhib -20, CYP2C19 act 0.7, sEH inhibitor -2, CYP2C9 act 1.2, CYP2C19 inh 30 and sEH activator 4.
